Bioassay records (PubChem)
Compounds with a hit are over-represented: about 4.7% of the library has one in this group of screens.
HSP90 refold inh = HSP90 refolding inhibition in rabbit reticulocyte lysate. luciferase refolding luminescence, 3 h. hit rate 0.91% among 290,000. inhibition, % at 5.6 µM;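 active = inhibition above the screen-wide mean plus 3 SD, computed separately per campaign, cut at about 16% in these data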;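 also: inhibitors lower the luminescence because luciferase stays unfolded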
TROY signal inh = TROY signaling inhibition; Q293 LMP1-TROYcd NF-kB luciferase reporter, 4 h; inhibition, % at 10 µM; AID 1347056; hit rate 0.98% among 360,000;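 active = compounds whose plate-normalised and pattern-corrected inhibition of the luciferase reporter signal at the single screening dose is 50% or more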
TWEAK-Fn14 inh = blocks TWEAK-Fn14 interaction in a reporter cell assay | TWEAK-stimulated Fn14 reporter cells, luciferase luminescence, 8 h | inhibition, % at 10 µM | hit rate 2% among 360,000 | AID 1159606; in the data active = inhibition above about 50%
LMP1 NFkB inh = Epstein-Barr LMP1 NF-kappaB reporter inhibition | LMP1-induced NF-kappaB luciferase reporter cells, luminescence | inhibition, % at 12.5 µM | AID 504558 | hit rate 0.69% among 350,000; in the data active = inhibition above about 41%
HSF1 activator = increases HSF-1 driven luciferase reporter signal | NIH3T3-HGL HSF-1 luciferase reporter, MG132, 8 h; 100% = twice DMSO control signal | activation, % at 9 µM | hit rate 1.7% among 300,000 | AID 504408;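 active = mean replicate activation of at least 50% with a set share of replicates each reaching 50%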
HSF1 inhib = HSF1 inhibition; NIH3T3-HGL HSE-luciferase, MG132-induced, luminescence 8 h; stronger effect = lower value; activity change, negative = inhibition, % at 7.5 µM (by protocol); hit rate 0.77% among 300,000; AID 2098;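 active = more than half of replicate wells show activity change below -50%, luminescence cut by over half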;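 also: luciferase reports HSF-1 transcriptional activity via heat shock element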
Hits are given with their value; ! = not active in a repeat.

How did Oc1ccc(C[C@H]2CNC(=S)N2CC2CCCN2C[C@H](Cc2ccccc2)N2C[C@H](Cc3ccc(O)cc3)N(CCc3ccccc3)C2=S)cc1 (stereo not given in full) do in these assays?
TROY signal inh: inactive; TWEAK-Fn14 inh: 58.1; LMP1 NFkB inh: inactive

How did CCc1nc2c(OCc3ccc4c(c3)OCO4)cccn2c1N(C=O)Cc1ccc(OC)cc1 do in these assays?
TROY signal inh: inactive; TWEAK-Fn14 inh: inactive

What do the screens show for `COc1cc(NC(=O)C2=C(N3CCOCC3)/C(=C\c3ccc(Br)cc3)CC2)cc(OC)c1OC`?
HSP90 refold inh: inactive; TROY signal inh: inactive; TWEAK-Fn14 inh: inactive; LMP1 NFkB inh: inactive; HSF1 activator: 96.8; HSF1 inhib: inactive

What do the screens show for `Cc1ccccc1CN1C(=O)c2ccccc2Sc2ccc(C(=O)NCCN3CCOCC3)cc21`?
HSP90 refold inh: inactive; TROY signal inh: inactive; TWEAK-Fn14 inh: inactive; LMP1 NFkB inh: inactive; HSF1 activator: 60; HSF1 inhib: inactive

What do the screens show for `Oc1ccc(CNc2ccccc2)c2cccnc12`?
HSP90 refold inh: inactive; TROY signal inh: inactive; TWEAK-Fn14 inh: inactive; LMP1 NFkB inh: inactive; HSF1 activator: inactive; HSF1 inhib: inactive

How did COc1ccc(N2C(=O)N(Cc3ccc(C)cc3)c3ccccc3S2(=O)=O)cc1 do in these assays?
HSP90 refold inh: 27; TROY signal inh: inactive; TWEAK-Fn14 inh: inactive; LMP1 NFkB inh: inactive; HSF1 activator: inactive; HSF1 inhib: inactive

Results for O=C(OCC(=O)N1CCCCC1)c1cccs1 ?
TROY signal inh: inactive; TWEAK-Fn14 inh: inactive; LMP1 NFkB inh: inactive

What do the screens show for `[O-][N+]1=c2ccc(Nc3ccccc3)cc2=NC12CCCCC2`?
HSP90 refold inh: inactive; TROY signal inh: inactive; TWEAK-Fn14 inh: inactive; LMP1 NFkB inh: inactive; HSF1 activator: inactive; HSF1 inhib: inactive

Results for N#CC(=C1CCCC1)c1nc(-c2cc3ccccc3oc2=O)cs1 ?
HSP90 refold inh: inactive; TROY signal inh: inactive; TWEAK-Fn14 inh: inactive; LMP1 NFkB inh: inactive; HSF1 activator: 72.4; HSF1 inhib: inactive

Results for CCc1nnc(NC(=O)c2ccc(S(=O)(=O)N3CCCc4ccccc43)cc2)o1 ?
HSP90 refold inh: inactive; TROY signal inh: inactive; TWEAK-Fn14 inh: inactive; LMP1 NFkB inh: inactive; HSF1 activator: inactive; HSF1 inhib: inactive

Results for COc1ccc(C(C)(O)c2nc(-c3ccccc3C)cs2)cc1 (stereo not given) ?
TROY signal inh: inactive; TWEAK-Fn14 inh: inactive

What do the screens show for `O=C(c1ccco1)N1CCN(C(=O)c2ccco2)C1=S`?
TROY signal inh: inactive; TWEAK-Fn14 inh: 51; LMP1 NFkB inh: inactive

Results for O=S1(=O)CC(N2CC=CC2)CN1Cc1ccccc1 (stereo not given) ?
TROY signal inh: inactive; TWEAK-Fn14 inh: inactive

Results for Cc1ccc(-c2csc3nc[nH]c(=O)c23)c(C)c1 ?
HSP90 refold inh: inactive; TROY signal inh: inactive; TWEAK-Fn14 inh: inactive; LMP1 NFkB inh: inactive; HSF1 activator: 95; HSF1 inhib: inactive

How did O=C1CC(N(CCc2ccccc2)C(=S)Nc2ccccc2)C(=O)N1c1ccc(Br)cc1 (stereo not given) do in these assays?
HSP90 refold inh: inactive; TROY signal inh: inactive; TWEAK-Fn14 inh: 79; LMP1 NFkB inh: inactive; HSF1 activator: inactive; HSF1 inhib: inactive

What do the screens show for `O=C(Nc1ccc(N2CCN(C(=O)c3ccco3)CC2)cc1)c1ccco1`?
HSP90 refold inh: inactive; TROY signal inh: inactive; TWEAK-Fn14 inh: inactive; LMP1 NFkB inh: inactive; HSF1 activator: inactive; HSF1 inhib: inactive

How did Cc1ccc2nc(-c3ccncc3)[nH]c2c1 do in these assays?
HSP90 refold inh: inactive; TROY signal inh: inactive; TWEAK-Fn14 inh: inactive; LMP1 NFkB inh: inactive; HSF1 activator: inactive; HSF1 inhib: inactive

What do the screens show for `CC1(C(=O)NS(=O)(=O)c2cccc(Cl)c2)CCN1C(=O)C1(c2ccccc2)CC1` (stereo not given)?
TROY signal inh: inactive; TWEAK-Fn14 inh: inactive

What do the screens show for `COc1ccc(Cl)cc1NC(=O)c1cnc2n(c1=O)CCS2`?
TROY signal inh: inactive; TWEAK-Fn14 inh: 53.5; LMP1 NFkB inh: inactive; HSF1 activator: inactive; HSF1 inhib: inactive

How did Cc1ccc(C2=NNC(=Nc3ccc(F)cc3)SC2)cc1 do in these assays?
HSP90 refold inh: inactive; TROY signal inh: inactive; TWEAK-Fn14 inh: inactive; LMP1 NFkB inh: inactive

How did CNc1ncnc2c1ncn2[C@H]1CN(Cc2ccc(OC)cc2)C[C@@H](CO)O1 do in these assays?
TROY signal inh: inactive; TWEAK-Fn14 inh: inactive

What do the screens show for `O=C(OCn1ncc(Cl)c(Cl)c1=O)c1ccc(F)cc1`?
HSP90 refold inh: inactive; HSF1 activator: inactive; HSF1 inhib: -94

What do the screens show for `Cc1cccc(-c2nc3cc(NC(=O)C4CCCO4)ccc3o2)c1` (stereo not given)?
HSP90 refold inh: inactive; TROY signal inh: inactive; TWEAK-Fn14 inh: 68; LMP1 NFkB inh: inactive; HSF1 activator: inactive; HSF1 inhib: inactive

What do the screens show for `CCCOc1ccc(C(=O)NNC(=S)NC(=O)c2cccs2)cc1`?
HSP90 refold inh: inactive; TROY signal inh: inactive; TWEAK-Fn14 inh: inactive; LMP1 NFkB inh: inactive; HSF1 activator: inactive; HSF1 inhib: -55.0

Results for CCCCn1c(-c2ccncc2)nc2c1c(=O)[nH]c(=O)n2CC(C)C ?
HSP90 refold inh: inactive; TWEAK-Fn14 inh: 76; LMP1 NFkB inh: inactive; HSF1 activator: inactive; HSF1 inhib: inactive

Results for O=c1c2ccccc2nnn1COc1ccc(Cl)cc1Br ?
HSP90 refold inh: inactive; TROY signal inh: inactive; TWEAK-Fn14 inh: inactive; LMP1 NFkB inh: inactive; HSF1 activator: 56.4; HSF1 inhib: inactive

Results for O=C(NNC1=NS(=O)(=O)c2ccccc21)c1ccc(Cl)cc1 ?
HSP90 refold inh: inactive; TROY signal inh: inactive; TWEAK-Fn14 inh: inactive; LMP1 NFkB inh: inactive; HSF1 activator: inactive; HSF1 inhib: inactive

What do the screens show for `CCCCCCCCCCCCCCCC[n+]1ccccc1`?
TROY signal inh: 52!; TWEAK-Fn14 inh: 77!; LMP1 NFkB inh: inactive

How did COc1ccc(/C=N/NS(=O)(=O)c2ccc(C)cc2)cc1OC(=O)c1ccc(C)cc1 do in these assays?
HSP90 refold inh: inactive; TROY signal inh: inactive; TWEAK-Fn14 inh: 55.2; LMP1 NFkB inh: inactive

What do the screens show for `CNC(=O)c1ccsc1NC(=O)c1ccc(S(=O)(=O)N2CCCc3ccccc32)cc1`?
HSP90 refold inh: inactive; TROY signal inh: inactive; TWEAK-Fn14 inh: 76.2; LMP1 NFkB inh: inactive; HSF1 activator: inactive; HSF1 inhib: inactive

How did CCN(CC)c1ccc(C(=O)NNC(=O)CCl)cc1 do in these assays?
HSP90 refold inh: inactive; TROY signal inh: inactive; TWEAK-Fn14 inh: inactive; LMP1 NFkB inh: inactive; HSF1 activator: inactive; HSF1 inhib: inactive

What do the screens show for `CSc1ncnc2c1ncn2CCCNCCCc1ccccc1`?
TROY signal inh: inactive; TWEAK-Fn14 inh: inactive; LMP1 NFkB inh: inactive
